Laboratory results from PubChem BioAssay (NCI).
This is part of a sample that, as a whole, favours compounds with a hit. Of some 79,000 tested, about 15% had one in any assay. Cut-off read from the data, not from the text of the source: active = growth inhibition above about 70%; inactive = the rest.

Experiments:
[1] = NCI Yeast Anticancer Drug Screen. Data for the rad50 strain (AID 155);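 note: 0% = growth of vehicle-only cultures of the same strain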; conditions: S. cerevisiae rad50 strain growth inhibition; at 50.0 µM; stronger effect = higher value
In short: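 Genetically altered yeast (DNA repair pathway); compound treatment; growth inhibition vs vehicle ctrl.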

[2] = NCI Yeast Anticancer Drug Screen. Data for the mec2-1 strain (AID 157); conditions: S. cerevisiae mec2-1 strain, at 50.0 µM, stronger effect = higher value
In short: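 Vehicle-treated cultures served as reference for growth inhibition of compound-exposed mec2-1 yeast.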

[3] = NCI Yeast Anticancer Drug Screen. Data for the cln2 rad14 strain (AID 165);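 note: 0% = growth equal to vehicle treated cultures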; conditions: S. cerevisiae cln2 rad14 strain, at 50.0 µM, stronger effect = higher value
In short: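 Each compound was tested on cln2 rad14 yeast. Inhibition of growth was calculated against vehicle-exposed controls.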

[4] = NCI Yeast Anticancer Drug Screen. Data for the bub3 strain (AID 167); conditions: S. cerevisiae bub3 mutant strain, at 50.0 µM, stronger effect = higher value
In short: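 Yeast carrying a defined mutation is treated with each compound, and growth is compared with that of vehicle-exposed cells to give inhibition.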

[5] = NCI Yeast Anticancer Drug Screen. Data for the mlh1 rad18 strain (AID 175); conditions: S. cerevisiae mlh1 rad18 strain growth inhibition; at 50.0 µM; stronger effect = higher value
In short: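 Vehicle-treated cultures served as the reference for growth inhibition in a yeast strain carrying DNA damage repair alterations exposed to each compound.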

Measured: growth inhibition

Nc1nc(Cc2ccccc2)c(CCCNc2ccccc2)c(=O)[nH]1
inactive: [1] -4.95% | [2] 5.05% | [3] -74.3% | [4] 1.75% | [5] -12.8%

Cc1cc(Cl)ccc1N=C1NC(=O)C(CC(=O)Nc2cccc(Cl)c2)S1 (centres undefined)
inactive: [1] 28.6% | [2] 15% | [3] 27.6% | [4] 1.8% | [5] 10.2%

CCOC(=O)c1cnc2cc(C)cc(C)c2c1Nc1ccc2c(c1)OCO2
inactive: [1] -8.15% | [2] -4.65% | [3] -36% | [4] 5.45% | [5] -2.9%

O=C(/C=C\c1ccccc1)c1ccc(-c2cccc(-c3ccccc3)c2)cc1
inactive: [1] -8.55% | [2] 7.95% | [3] -17.4% | [4] -3.15%

CC(=O)Nc1ncn(C)c1S(N)(=O)=O
inactive: [1] -4.3% | [2] -19.1% | [3] -16.3% | [4] -7.9% | [5] 15.5%

Nc1nc(N)nc(-c2ccccc2NC(=O)c2ccccc2N)n1
inactive: [1] 2.15% | [2] 14.3% | [3] 8.5% | [4] 6.85% | [5] 18%

FC(F)(F)C1=NCCN1
inactive: [1] -0.5% | [2] -11.1% | [3] 11.4% | [4] -2.45% | [5] -10.3%

CC(=O)[C@H]1[C@H](C)C[C@H]2[C@@H]3CCC4=CC(=O)CC[C@]4(C)[C@@]3(F)C(=O)C[C@@]21C
inactive: [1] -5.45% | [2] 1.2% | [3] -28.4% | [4] 6% | [5] 4%

CC1CCCCc2nc3c(c(=O)n21)CCCC3 (centres undefined)
inactive: [1] 9.3% | [2] -11.8% | [3] 0.25% | [4] 25.6% | [5] 41%

CN1CC(=O)N2CCCCC2C(c2ccccc2)C1 (centres undefined)
inactive: [1] -4.85% | [2] 2.85% | [3] -34.7% | [4] -9.35% | [5] -1.25%

O=C(O)CNc1cc(-c2ccccc2)nc(NCC(=O)O)n1
inactive: [1] -53.7% | [2] -12.3% | [3] 17.8% | [4] -29.1% | [5] 25.4%

CC1c2c(Cl)nc3ccccc3c2Oc2c1c(Cl)nc1ccccc21
inactive: [1] 7.05% | [2] 5.1% | [3] 18.3% | [4] 5.1% | [5] 22.1%

O=[N+]([O-])c1ccc(S(=O)(=O)N/N=C/c2ccco2)cc1
inactive: [1] 14.6% | [2] 5.95% | [3] 9.75% | [4] 13.2% | [5] 23.9%

C/C(CC(=O)Nc1ccc(C)cc1C)=N/N=C(N)N
inactive: [1] -10.8% | [2] -17.2% | [3] 15.4% | [4] -17.7% | [5] -17.1%

O=c1oc2ccccc2c(O)c1C(c1ccc2c(c1)OCO2)N1CCCC1 (centres undefined)
inactive: [1] 7.4% | [2] 36.7% | [3] 15.3% | [4] 8.35% | [5] 22.9%

N#CC(C#N)=CNC(=S)c1ccncc1
inactive: [1] -21.1% | [2] -33.6% | [3] 6.7% | [4] -4.85% | [5] -24.2%

CC1=C(\C=C/C(C)=C/C=C/C(C)=C/C=N/NC(=O)c2cccnc2)C(C)(C)CCC1
inactive: [1] 2.4% | [2] -7.4% | [3] 41.6% | [4] 30% | [5] 27.6%

CC1(C)C(=O)C(C)(C)C1=NN
inactive: [1] 7.5% | [2] 11.8% | [3] 3% | [4] -4.9% | [5] 23.9%

COC(=O)c1c([N+](=O)[O-])ncn1[C@H]1OC[C@@H](OC(C)=O)[C@@H](OC(C)=O)[C@@H]1OC(C)=O
inactive: [1] -24.8% | [2] -8.6% | [3] -0.8% | [4] -5.5% | [5] 1.55%

CCC(/C=C/c1ccccc1)=N\NC(=O)c1ccc(C)cc1
inactive: [1] 9.4% | [2] 10.7% | [3] -4.05% | [4] 15.5% | [5] 5.25%

CN(C)Cc1cc(N=Nc2c(Cl)cccc2Cl)ccc1O
inactive: [1] 14.4% | [2] 19.8% | [3] 1.95% | [4] 28% | [5] 18.4%

O=C1COC(=O)N1
inactive: [1] -6.85% | [2] -22.4% | [3] -3.35% | [4] 0.2% | [5] 8.25%

CCCN(C(=O)c1ccccc1)C(C#N)c1ccc(C(C#N)N(CCC)C(=O)c2ccccc2)cc1 (centres undefined)
inactive: [1] 7% | [2] 1.2% | [3] -10.9% | [4] -11.8% | [5] -32.5%

COc1cc(CC2COC(=O)[C@@H]2Cc2ccc(O)c(OC)c2)ccc1O (some centres undefined)
inactive: [1] -29.7% | [2] -18.9% | [3] 1.25% | [4] 6.55% | [5] 3.1%
